# Measurements from the supplement of paper PMC3334620.
# In all, about 33,000 sequences were measured (“E-score (-0.5 to 0.5)”: median about -0.016, highest 2% from about 0.32 on). The sample holds the highest values, similar sequences and a random draw of the others, so the mix is not that of the screen.
# Target: T1, Stp1 (UniProt B3LFK1)
# T1 sequence: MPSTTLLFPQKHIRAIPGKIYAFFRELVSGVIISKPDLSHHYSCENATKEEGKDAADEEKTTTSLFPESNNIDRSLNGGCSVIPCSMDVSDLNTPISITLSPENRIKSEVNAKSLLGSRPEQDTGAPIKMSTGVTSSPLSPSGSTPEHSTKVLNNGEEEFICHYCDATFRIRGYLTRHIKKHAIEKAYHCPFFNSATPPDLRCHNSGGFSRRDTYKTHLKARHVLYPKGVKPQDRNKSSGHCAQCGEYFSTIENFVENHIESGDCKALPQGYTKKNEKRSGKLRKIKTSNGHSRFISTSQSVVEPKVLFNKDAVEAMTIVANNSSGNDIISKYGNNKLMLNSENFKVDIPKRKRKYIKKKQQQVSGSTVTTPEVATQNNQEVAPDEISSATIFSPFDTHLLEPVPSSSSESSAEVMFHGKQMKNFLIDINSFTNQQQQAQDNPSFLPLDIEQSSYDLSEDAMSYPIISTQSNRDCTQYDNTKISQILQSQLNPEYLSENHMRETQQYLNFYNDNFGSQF
# Experiment: PBM E-score (8-mer binding enrichment) (E-score (-0.5 to 0.5)); higher = stronger / more preferred TF binding
# Conditions: protein concentration: 200 nM; construct: GST-full length
# Procedure, shortened: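 Using PURExpress in vitro transcription/translation, GST-tagged yeast transcription factors were made in full-length or DNA-binding-domain form. These were applied at about 100-200 nM to double-stranded universal all-10-mer Agilent arrays, and bound protein was detected with fluorescent anti-GST. Scans were normalised with masliner before the Universal PBM Analysis Suite assigned E-scores to ungapped eight-base words pooled with their reverse complements.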
row,Sequence,PBM E-score
1,CTAAGTAG,0.0172
2,CCGTACAA,0.35
3,GCGGCACC,0.477
4,ACGGCCGT,0.401
5,CACGGCGA,0.474
6,CGCGCAAA,0.198
7,TGGCGAAA,0.088
8,CAGCGCGC,-0.00184
9,ACGGCTAG,0.235
10,AGTGGGCG,0.0679
11,CGGCGAGC,0.307
12,GGATCTAC,-0.105
13,CAGCGGGA,-0.174
14,GACGGGAC,-0.203
15,GACGGCGC,0.451
16,GGCGCTAA,0.37
17,AGACATTG,-0.194
18,ACGCCTTG,0.348
19,AGGCACGG,0.397
20,AGATGCCG,0.397
21,ATGGCGAA,0.139
22,ATTTGGAA,0.0474
23,AGATAACT,-0.103
24,CACGCCGA,0.0798
25,ATCTACAC,0.0776

row,Sequence,PBM E-score
1,CTACCCCA,-0.114
2,CTCTGAAA,0.0291
3,GCAAGGCC,0.151
4,CTAGTGCC,0.301
5,ATCTTCAT,-0.0473
6,ACGGCAAA,0.45
7,ATACTGGC,-0.284
8,AAAGTCTG,-0.115
9,TAGCAGGA,-0.226
10,TGGTGAAA,0.0915
11,AAAGCCGG,0.135
12,CATATAAG,0.118
13,CGGCAAGC,0.124
14,GGACAATA,0.0607
15,TATAAATA,0.198
16,AGTCTTCC,-0.0735
17,AGGCGCCA,0.353
18,AGGCCGCG,0.244
19,AAGAAGCC,0.232
20,AAGGCATC,0.292
21,CAGTCTGA,-0.0528
22,GGGTTCCA,-0.286
23,AAGGCGCA,0.316
24,CAGCGCCG,0.446
25,ATGGCGGC,0.158

row,Sequence,PBM E-score
1,GGCACAAA,0.374
2,AGCCGTAT,0.435
3,GTAGCTGA,-0.154
4,AAGCAGGA,-0.113
5,GCGGCGTA,0.433
6,GACTTGGC,-0.232
7,CTGCCGTA,0.343
8,CGAGGAGA,-0.162
9,ATGCTGAC,-0.0531
10,GCGGCGCA,0.463
11,AGCCGCAA,0.188
12,AGGGCACA,0.334
13,CGCCTCAC,0.395
14,AGGCACGC,0.209
15,GGGCATAC,-0.00074
16,AGTAAGGC,0.163
17,CGCTAGGA,-0.0128
18,AGAGGGCG,0.307
19,ACACGGCC,0.344
20,ACCGGCGC,0.3
21,CCTGCCCA,-0.259
22,GGGCGTAC,-0.134
23,GGGGCAAC,-0.107
24,GTGGTGTA,0.0559
25,CTGCACGC,-0.0205

row,Sequence,PBM E-score
1,GCCGTTGA,0.383
2,AGGCGGGG,0.023
3,CACATCGG,-0.152
4,CCCTGCCG,0.161
5,CCGTATAA,0.341
6,ACCGCTCA,0.0634
7,GTGCATAA,0.183
8,CAAGCGCC,0.219
9,CCCCGCCG,0.0774
10,GCCGTTCA,0.441
11,CCTCGGCA,0.282
12,AGAGGCGA,0.135
13,ATGCGGAA,0.164
14,GGATGAGA,-0.157
15,GTGAGGCA,0.367
16,GCCGCACA,0.452
17,CGGTGCAG,-0.0834
18,CACCTCAA,0.0958
19,ACATGCCC,-0.168
20,ATTCGCCA,0.0506
21,AGCTCATC,-0.307
22,CCTAGCCA,-0.0258
23,CCTCCTCG,-0.21
24,GGGCAGAA,0.0536
25,CCACCCGG,-0.218

row,Sequence,PBM E-score
1,TCGGCGCA,0.243
2,AGAGGCAG,-0.125
3,CGGCGCAA,0.422
4,ACCGCGCG,0.209
5,TCTTTGCA,0.165
6,CTTGTGGA,0.016
7,TACTAGGA,-0.15
8,GCATTTCC,0.146
9,CTCGGCAG,0.117
10,ATATGCCC,-0.155
11,TAGCCGGA,-0.0486
12,CCTACATC,-0.191
13,AAGCCGGA,0.0672
14,CCCGTACA,-0.0395
15,TATCAGAA,0.22
16,CAGCGTTC,0.0494
17,AGCGGCAT,0.406
18,AAGAGCCT,0.134
19,CCGGCTCA,0.0597
20,CCTGGGCC,-0.181
21,AGGCGATC,0.128
22,CAGATTTA,0.198
23,AACACGGC,0.449
24,AGAAGTTC,0.0255
25,AATGGCGC,0.253

row,Sequence,PBM E-score
1,TCCGAAAA,-0.159
2,GCTGATCC,-0.116
3,CTGGTGCC,0.252
4,CCTGGCCG,-0.105
5,GCCCTAGA,-0.0515
6,TCATCCGA,0.0548
7,AAAGCCGT,0.386
8,CTGAGGTA,-0.0424
9,CCACACGC,0.158
10,AAAAGAAC,0.0475
11,GAGAAGCC,-0.0953
12,CGGCACTC,0.365
13,CCCGCAAC,0.097
14,CTTAGCCA,0.13
15,CGTGCGGA,0.3
16,CCGGCATC,-0.0881
17,CCGCGGGA,0.218
18,AGACGGGA,-0.12
19,CAATACGG,0.32
20,ACAGTCTA,-0.00216
21,ACATTAAT,0.0799
22,ACACCGCG,0.0308
23,AGGCGCAT,0.241
24,ACTACTGA,-0.0374
25,ATCTAGCG,-0.0611

row,Sequence,PBM E-score
1,GGGCACGA,0.133
2,GCTGGGTA,-0.175
3,GTGCGGCA,0.469
4,GACAATGA,-0.247
5,CAAGCCGC,0.299
6,TAGCTGAA,-0.0818
7,ACTATCTG,-0.183
8,AAGGCACG,0.397
9,ACGGCGTA,0.448
10,AATGCCGG,0.137
11,ATAGCCGC,0.298
12,AGAGAGAA,-0.198
13,GACACGCC,0.105
14,ACGGAATA,0.0278
15,AGTAGACA,0.0181
16,ATTCAAAC,0.11
17,ACGTGCAG,0.105
18,GAGCCATA,0.0155
19,ACCTAGAT,-0.159
20,CACTGGGG,-0.231
21,ACGGGGAT,-0.0326
22,GTGCGGGA,0.041
23,ATCAGAGC,0.0942
24,CGCTTACA,0.0771
25,GCCGCATA,0.457

row,Sequence,PBM E-score
1,CGGCGCCA,0.463
2,ATTTGGTA,0.144
3,ATGCGGTA,0.0546
4,GCCTTGCA,0.33
5,CCGCACGC,0.323
6,GAGGGGGC,-0.277
7,CTGGCACA,-0.187
8,ACCGTGTA,0.0338
9,CAGTAGAG,-0.155
10,GCCACGCC,0.267
11,AAGCGCCA,0.0796
12,AATACGGG,-0.0327
13,AAACGCCT,0.141
14,GAATTCTC,0.0702
15,CTACGGTA,-0.146
16,CACCATTC,0.0105
17,CTGATGCC,0.187
18,CGATAGGC,0.135
19,AGCCGTTG,0.26
20,CTACCTCA,-0.152
21,AGCATTAC,-0.0767
22,ACGAGCCT,-0.0868
23,CACGGCAG,0.428
24,AAGGCTCG,-0.0294
25,AACAGTAC,0.0276

row,Sequence,PBM E-score
1,ATAGCGCG,0.136
2,GCCGCCAC,0.0605
3,CGGCGAAA,0.354
4,ATACAGCC,-0.0239
5,AGTACTTG,0.142
6,AGAGTATG,-0.303
7,CGGCAGAC,0.0714
8,ACGTATGA,0.15
9,ATGCCGGG,-0.0642
10,CAGCTACG,-0.14
11,CGACAGCC,-0.0511
12,TGCACAAA,0.0921
13,GGAGTCAC,-0.236
14,AGCAGGCA,-0.0398
15,GCGATGCC,0.319
16,AAAGGCGC,0.402
17,CAGGGCAG,-0.114
18,ATCGCGCA,-0.0273
19,AGGCGGCG,0.391
20,ACGCGGTC,-0.0102
21,AAGCCGCG,0.418
22,ACACGGAT,0.315
23,ATTGTGCA,0.162
24,AGTTCTAA,-0.0232
25,CGGCTCTA,0.425
